{
  "source": "PubChem BioAssay AID651768",
  "about": "(National Center for Advancing Translational Sciences (NCATS), 2012)",
  "note": "Among all 360,000 compounds or so, about 1,700 (0.47%) were called active. About 2% were inconclusive and are not listed. The list comes from a sample in which actives are over-represented; it also holds similar structures and randomly drawn compounds. A number with no mark means an inactive call. Calls come from the whole dose curve; as a rule, active = well fitted inhibition curve with a large enough effect; inconclusive = small, poorly fitted or top-dose-only effect; inactive = no such curve, though single readings can be large or run the other way. % is set by controls: 0 for no effect and ±100 for the full control effect; potency is the fitted concentration of half-maximal effect.",
  "data": [
    {"biological_target": "Bifunctional 3'-5' exonuclease/ATP-dependent helicase WRN (Homo sapiens) (UniProt Q14191)", "sequence (Q14191 whole entry, looked up)": "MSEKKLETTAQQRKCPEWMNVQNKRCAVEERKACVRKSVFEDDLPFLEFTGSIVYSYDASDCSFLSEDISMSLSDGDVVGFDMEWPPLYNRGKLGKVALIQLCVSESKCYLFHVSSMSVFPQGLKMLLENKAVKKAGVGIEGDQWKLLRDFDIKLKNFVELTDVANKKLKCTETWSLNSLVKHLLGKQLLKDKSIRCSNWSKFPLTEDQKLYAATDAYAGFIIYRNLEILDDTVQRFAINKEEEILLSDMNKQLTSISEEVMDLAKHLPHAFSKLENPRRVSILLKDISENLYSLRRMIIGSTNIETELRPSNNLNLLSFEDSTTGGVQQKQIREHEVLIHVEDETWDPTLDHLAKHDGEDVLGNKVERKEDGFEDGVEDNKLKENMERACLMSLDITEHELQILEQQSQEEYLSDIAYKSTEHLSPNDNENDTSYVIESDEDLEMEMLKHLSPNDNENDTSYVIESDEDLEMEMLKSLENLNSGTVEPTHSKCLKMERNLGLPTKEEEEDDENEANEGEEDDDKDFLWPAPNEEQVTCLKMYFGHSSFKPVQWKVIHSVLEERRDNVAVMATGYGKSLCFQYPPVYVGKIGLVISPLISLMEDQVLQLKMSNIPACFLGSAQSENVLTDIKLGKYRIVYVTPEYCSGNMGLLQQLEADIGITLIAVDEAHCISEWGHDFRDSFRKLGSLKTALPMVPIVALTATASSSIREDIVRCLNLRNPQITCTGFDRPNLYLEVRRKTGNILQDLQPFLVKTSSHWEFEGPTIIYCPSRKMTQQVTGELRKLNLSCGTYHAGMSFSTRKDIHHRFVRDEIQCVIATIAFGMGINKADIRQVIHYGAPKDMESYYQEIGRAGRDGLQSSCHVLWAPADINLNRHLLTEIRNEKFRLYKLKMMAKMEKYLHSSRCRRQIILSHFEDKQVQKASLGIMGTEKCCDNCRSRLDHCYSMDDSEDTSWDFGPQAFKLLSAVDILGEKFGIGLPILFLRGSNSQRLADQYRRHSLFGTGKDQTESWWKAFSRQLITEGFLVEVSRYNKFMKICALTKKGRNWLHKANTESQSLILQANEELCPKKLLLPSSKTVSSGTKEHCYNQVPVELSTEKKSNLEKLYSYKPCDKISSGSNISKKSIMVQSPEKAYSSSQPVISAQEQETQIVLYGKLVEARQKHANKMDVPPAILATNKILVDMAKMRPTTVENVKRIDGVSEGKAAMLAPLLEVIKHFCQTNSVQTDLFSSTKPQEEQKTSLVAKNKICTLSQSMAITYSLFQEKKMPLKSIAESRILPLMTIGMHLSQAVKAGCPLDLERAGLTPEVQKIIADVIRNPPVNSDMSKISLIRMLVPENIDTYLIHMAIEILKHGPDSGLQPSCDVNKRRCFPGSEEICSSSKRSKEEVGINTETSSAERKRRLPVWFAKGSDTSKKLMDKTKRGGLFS", "assay": "qHTS for Inhibitors of WRN Helicase; note: nearly all actives have a fitted effect of over 55% in size", "conditions": "WRN helicase unwinding, fluorescent forked duplex, kinetic; series mostly up to 114 µM; activity change, negative = inhibition: at the top concentration", "summary_of_the_method": "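WRN at 20 nM final preincubated with compound 15 min at room temperature; reaction started with 100 nM fluorophore/quencher forked duplex oligonucleotide and 2 mM ATP final. Unwinding followed kinetically by red fluorescence (ex 525, em 598 nm).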", "values": [
      {"smiles": "Cc1cc(C)c(S(=O)(=O)N2C=CC(C(F)(F)F)=NCC2)c(C)c1", "activity change, negative = inhibition": "0.503%"},
      {"smiles": "O=C(CCN1CCc2ccccc2C(O)(c2ccccc2)C1)c1ccc2c(c1)OCCO2", "note": "(configuration not stated)", "Potency": "31.6 µM (active)"},
      {"smiles": "O=C1Nc2ccccc2NC(c2ccc3c(c2)OCO3)=C1N(Cc1ccc(F)cc1)C(=O)c1ccco1", "activity change, negative = inhibition": "-3.23%"},
      {"smiles": "CC(C(=O)NC1CCS(=O)(=O)C1)N1C(=O)/C(=C/c2ccc(Cl)cc2)SC1=S", "note": "(configuration not stated)", "activity change, negative = inhibition": "-8.03%"},
      {"smiles": "COc1cc2cc(CN(CCN3CCCC3)C(=O)Nc3ccccc3Cl)c(=O)[nH]c2cc1OC", "activity change, negative = inhibition": "-9.47%"},
      {"smiles": "COc1cc(/C=N/NC(=O)c2cccnc2)ccc1OC(=O)c1cccc(Br)c1", "activity change, negative = inhibition": "-19.9%"},
      {"smiles": "CCCCC(NS(=O)(=O)c1ccc(C)cc1)C(=O)Oc1ccc2c3c(c(=O)oc2c1)CCC3", "note": "(configuration not stated)", "activity change, negative = inhibition": "3.21%"},
      {"smiles": "CCCCOCCCNC(=O)C[C@@H]1C[C@@]2(C(=O)OCC)CCCC=C2N(CCC2=CCCCC2)C1=O", "activity change, negative = inhibition": "-5.97%"},
      {"smiles": "CCN(CC)S(=O)(=O)c1cccc(-c2n[nH]c(=S)n2/N=C/c2ccc(C(=O)OC)cc2)c1", "activity change, negative = inhibition": "-28.1% [at 57.1 µM]"},
      {"smiles": "CC(=O)c1ccc(NC(=O)C(C)N(C)CC(=O)Nc2ccccc2Cl)cc1", "note": "(configuration not stated)", "activity change, negative = inhibition": "-0.858%"},
      {"smiles": "O=C(c1cccnc1)N(c1cc2sc(=O)oc2c2ccccc12)S(=O)(=O)c1ccccc1", "Potency": "20 µM (active)"},
      {"smiles": "COc1ccccc1NS(=O)(=O)c1ccc(C(=O)N2CCN(c3ccccc3O)CC2)cc1", "activity change, negative = inhibition": "1.94%"},
      {"smiles": "COc1c(Br)cc2c(C)c(C(=O)N3CCOCC3)oc2c1Br", "activity change, negative = inhibition": "-1.91%"},
      {"smiles": "C/C=C(/C)C(=O)Nc1cccc(C2=NOC3(C2)C[C@@H](C(N)=O)N(C(=O)C2(C)CC2)C3)c1", "note": "(some centres not stated)", "activity change, negative = inhibition": "-2.56%"},
      {"smiles": "Cc1c(CCC(=O)O)c(=O)oc2c(C)c(OCc3ccccc3Cl)ccc12", "activity change, negative = inhibition": "-22.9% [at 11.6 µM]"},
      {"smiles": "Cc1ccccc1NC(=O)Cn1c(=O)n(CC2CCCO2)c(=O)c2ccccc21", "note": "(configuration not stated)", "activity change, negative = inhibition": "1.69%"},
      {"smiles": "CCOC(=O)[C@]12CCCC=C1N(CCC1=CCCCC1)C(=O)[C@H](CC(=O)NCCCCc1ccccc1)C2", "activity change, negative = inhibition": "-1.56%"},
      {"smiles": "C/C(CC(O)(/C=N/O)c1ccccc1)=N\\O", "note": "(configuration not stated)", "activity change, negative = inhibition": "3.21%"},
      {"smiles": "CCCCn1c(N)c(N(CCOC)C(=O)c2sc3ccccc3c2Cl)c(=O)[nH]c1=O", "activity change, negative = inhibition": "-13.4%"},
      {"smiles": "CCN(CC)C(=O)C1=C(C)N(Cc2ccc(OC)cc2)C(=O)C(CC(=O)NCc2ccco2)C1", "note": "(configuration not stated)", "activity change, negative = inhibition": "0.799%"},
      {"smiles": "CN(C)c1ccc(CSc2ccccc2)cc1", "activity change, negative = inhibition": "-2.78%"},
      {"smiles": "O=C(O)C(c1ccccc1)N1C(=O)/C(=C\\c2ccc(-c3cccc(Cl)c3)o2)SC1=S", "note": "(configuration not stated)", "Potency": "44.7 µM (active)"},
      {"smiles": "COc1ccc([C@H]2CC(=O)C[C@@H](CCn3cc(CC4CCCC4)nn3)O2)cc1", "activity change, negative = inhibition": "1.6%"},
      {"smiles": "CCOC(=O)N1CCC(NC(=O)CN2C(=O)COc3ccc(C(C)(C)C)cc32)CC1", "activity change, negative = inhibition": "3.66%"},
      {"smiles": "O=C(Nc1cccc([N+](=O)[O-])c1)N1CCc2ccccc2C1", "activity change, negative = inhibition": "-7.84%"},
      {"smiles": "Cc1cc(C)c2c(=O)[nH]c(SCC(=O)Nc3ccc(Br)cc3)nc2n1", "activity change, negative = inhibition": "-11.3%"},
      {"smiles": "COC1=CCC2([N+](=O)[O-])CN(CC(=O)O)CC1([N+](=O)[O-])C2", "note": "(configuration not stated)", "activity change, negative = inhibition": "-3%"},
      {"smiles": "COc1ccc(Cl)cc1NC(=O)CCS(=O)(=O)c1ccc(Br)cc1", "Potency": "44.7 µM (active)"},
      {"smiles": "Clc1ccccc1CSc1nnc(-c2ccco2)c(-c2ccco2)n1", "Potency": "50.1 µM (active)"},
      {"smiles": "COc1ccc(C(CNC(=O)COc2ccc([N+](=O)[O-])cc2)N2CCCCC2)cc1", "note": "(configuration not stated)", "activity change, negative = inhibition": "-1.35%"},
      {"smiles": "COc1ccc(OC)c(NC(=O)C2(C)CCN2C(=O)Cc2ccccc2)c1", "note": "(configuration not stated)", "activity change, negative = inhibition": "-1.59%"},
      {"smiles": "O=C(CN1C(=O)c2cccc3cccc(c23)C1=O)N1CCCCC1", "activity change, negative = inhibition": "7.87%"},
      {"smiles": "COc1ccc(CCNC2=C(Cl)C(=O)N(Cc3ccccc3)C2=O)cc1OC", "activity change, negative = inhibition": "-14.6%"},
      {"smiles": "O=C(NC1CCCCC1)C(c1cc2ccccc2o1)n1c(=O)c(-c2ccco2)nc2ccccc21", "note": "(configuration not stated)", "activity change, negative = inhibition": "-13.1%"},
      {"smiles": "Cc1cccc(N2CC(C)Cn3c2nc2c3c(=O)n(CC(=O)OCc3ccccc3)c(=O)n2C)c1", "note": "(configuration not stated)", "activity change, negative = inhibition": "-4.82%"},
      {"smiles": "COc1ccc(NC(=O)COc2ccc(C(=O)OCC(=O)N(C)C3CCS(=O)(=O)C3)cc2OC)cc1", "note": "(configuration not stated)", "activity change, negative = inhibition": "-1.43%"},
      {"smiles": "[O-][n+]1c2c(nn1-c1ccc(Cl)c(Cl)c1)-c1nonc1CC2", "activity change, negative = inhibition": "3.25%"},
      {"smiles": "COc1cccc2c1C(=O)c1c(O)c3c(c(O)c1C2=O)CC(O)(C(C)=NNC(=O)c1ccc(Cl)c(Cl)c1)CC3OC1CC(N)C(O)C(C)O1", "note": "(configuration not stated)", "Potency": "31.6 µM (active)"},
      {"smiles": "COC(=O)C1=CN(c2c(C)cc(C)cc2C)C(N)=C(C#N)C1c1cccc(F)c1", "note": "(configuration not stated)", "activity change, negative = inhibition": "-5.53%"},
      {"smiles": "O=C1c2cccc3cccc(c23)C(=O)N1CCCCCc1n[nH]c(=S)o1", "Potency": "100 µM (active)"},
      {"smiles": "O=C(Nc1nnc(SCc2ccccc2Cl)s1)c1cccc([N+](=O)[O-])c1", "activity change, negative = inhibition": "-22%"},
      {"smiles": "N#Cc1c(-c2cccs2)nc(SCC(=O)c2ccc(Br)cc2)[nH]c1=O", "Potency": "50.1 µM (active)"},
      {"smiles": "Cc1cc(C)n(CC(O)COc2ccc(C(C)(C)C)cc2)n1", "note": "(configuration not stated)", "activity change, negative = inhibition": "2.02% [at 11.6 µM]"},
      {"smiles": "COc1ccc(Br)cc1/C=N/Nc1ccc(S(=O)(=O)Nc2ccccc2C(=O)O)cc1[N+](=O)[O-]", "Potency": "39.8 µM (active)"},
      {"smiles": "COc1cccc(/C=N/NC(=O)c2[nH]nc3c2CCc2ccccc2-3)c1O", "Potency": "25.1 µM (active)"},
      {"smiles": "FC(F)(F)c1cccc(-c2nc3ccccc3n2C(c2ccccc2)c2nc3ccccc3[nH]2)c1", "note": "(configuration not stated)", "activity change, negative = inhibition": "-2.09%"},
      {"smiles": "CCC1(c2ccccc2)NC(=O)N(CC(=O)c2ccc3c(c2)OCO3)C1=O", "note": "(configuration not stated)", "activity change, negative = inhibition": "-8.83%"},
      {"smiles": "O=C(Nc1ccccc1C(=O)NCCCn1ccnc1)c1ccc(Cl)cc1Cl", "activity change, negative = inhibition": "-10.2%"},
      {"smiles": "O=C(CCCCCn1c(=S)[nH]c2ccsc2c1=O)NC1CCCCC1", "activity change, negative = inhibition": "1.73%"},
      {"smiles": "OC(c1ccccc1)(c1ccccc1)C1CCN(CCCOc2ccccc2)CC1", "activity change, negative = inhibition": "-2.24%"},
      {"smiles": "O=C(CN1C(=O)c2cccc3cccc1c23)Nc1ccccc1", "activity change, negative = inhibition": "-0.0297% [at 11.6 µM]"},
      {"smiles": "C#CCOCCOCCOCCNc1nc(N2CCN(C(=O)CCCCCCCCCCNC(=O)[C@H]([C@@H](C)CC)n3cc(CCCCN=C(N)N)nn3)CC2)nc(N2CCN(C(=O)CCCCCCCCCCNC(=O)[C@H](CO)n3cc(CCCSC)nn3)CC2)n1", "Potency": "25.1 µM (active)"},
      {"smiles": "O=S(=O)(NC1CC1)c1ccc(Cl)cc1", "activity change, negative = inhibition": "-0.583%"},
      {"smiles": "CCc1noc(C)c1C(=O)Oc1ccc(N(C)S(=O)(=O)c2ccc(C)c(C)c2)cc1", "activity change, negative = inhibition": "3.71%"},
      {"smiles": "CCC1(c2ccccc2)NC(=O)N(CC(=O)Nc2ccccc2C(=O)NC2CCCC2)C1=O", "note": "(configuration not stated)", "activity change, negative = inhibition": "-7.05%"},
      {"smiles": "CN(Cc1c(F)cccc1Cl)S(=O)(=O)c1cccs1", "activity change, negative = inhibition": "-5.6%"},
      {"smiles": "CCCCN1C(=O)/C(=C(/C#N)C(N)=O)c2ccccc21", "activity change, negative = inhibition": "23.5%"},
      {"smiles": "O=c1[nH]c2ccccc2n2c(-c3ccccc3)nnc12", "Potency": "20 µM (active)"},
      {"smiles": "COc1ccc(CN2CCC(C)(Oc3cccc(F)c3)C2)c2ccccc12", "note": "(configuration not stated)", "activity change, negative = inhibition": "18.3%"},
      {"smiles": "COc1cccc(NCCC(=O)c2cccc([N+](=O)[O-])c2)c1", "activity change, negative = inhibition": "-18%"},
      {"smiles": "FC(F)(F)C1CCCN(c2nsc3ccccc23)C1", "note": "(configuration not stated)", "Potency": "22.4 µM (active)"},
      {"smiles": "Cc1ccc(S(=O)(=O)NCCC(=O)NNC(=O)C2COc3ccccc3O2)cc1", "note": "(configuration not stated)", "activity change, negative = inhibition": "1.81%"},
      {"smiles": "CCOc1ccc(OCC)c(NC(=O)CCS(=O)(=O)c2ccc(C)cc2)c1", "activity change, negative = inhibition": "-5.18%"},
      {"smiles": "CCc1cc(C(c2ccccc2OC)N2CCOCC2)c(NC(=O)c2ccccc2)s1", "note": "(configuration not stated)", "activity change, negative = inhibition": "-6.56%"},
      {"smiles": "O=C(NCc1nnc(SCC(=O)N2CCCc3ccccc32)o1)c1ccccc1F", "activity change, negative = inhibition": "-16.5%"},
      {"smiles": "O=C(COc1ccccc1Cl)Nn1cnnc1", "activity change, negative = inhibition": "1.03%"},
      {"smiles": "Cc1cc2nc3n(c2cc1C)CC1CC(C(=O)NCCC(C)C)N(C)C31", "note": "(configuration not stated)", "activity change, negative = inhibition": "8.32%"},
      {"smiles": "O=C(/C=C/c1cccs1)NCc1cccnc1", "activity change, negative = inhibition": "1.39%"},
      {"smiles": "COc1cccc(-c2nnc(NC(=O)c3ccc(S(=O)(=O)N(CC(C)C)CC(C)C)cc3)o2)c1", "activity change, negative = inhibition": "-8.88% [at 57.1 µM]"},
      {"smiles": "CCCCCCc1cc2cc(-c3nnc(-c4ccccc4)o3)c(=O)oc2cc1O", "Potency": "56.2 µM (active)"},
      {"smiles": "O=C(Cc1ccc([N+](=O)[O-])cc1)N/N=C/c1ccco1", "activity change, negative = inhibition": "2.17%"},
      {"smiles": "COc1ccc2c(c1)C(=C(C#N)C#N)C(=O)N2CCc1ccccc1", "Potency": "50.1 µM (active)"},
      {"smiles": "COC(=O)/C=C\\C(=O)Nc1cccc([N+](=O)[O-])c1", "Potency": "28.2 µM (active)"},
      {"smiles": "CC(C)(C)c1cc[n+](-c2[nH]c(=O)sc2/C=N/N=C(\\[O-])c2ccccc2)cc1", "activity change, negative = inhibition": "-3.25%"},
      {"smiles": "COc1cc(OC)cc(C2=Cc3ccccc3C(CC(=O)c3ccco3)N2c2ccc(-c3cnc(OC)nc3)cc2)c1", "note": "(configuration not stated)", "activity change, negative = inhibition": "-4.91%"},
      {"smiles": "COC(=O)[C@@]12C[C@@H](CC(=O)NCc3cccc(C(F)(F)F)c3)C(=O)N(Cc3ccco3)C1=CCC(C)(C)C2", "activity change, negative = inhibition": "-8.06%"},
      {"smiles": "O=C(NCCc1ccco1)c1nn(Cc2ccccc2)c(=O)c2ccccc12", "activity change, negative = inhibition": "-18.2%"}
    ]}
  ]
}
